Screening results: PubChem BioAssay, National Center for Advancing Translational Sciences (NCATS)
Hits are enriched below; roughly 0.86% of the tested compounds scored in any of these assays.
APE1 inh-1 – inhibitors of human APE1 endonuclease | AID 2517 | 350,000 compounds, 0.35% hits | P27695 | Potency, µM (top dose mostly 65.8 µM), most hits filed as inhibitors | recombinant APE1, TAMRA/BHQ-2 abasic DNA cleavage fluorescence; further: nearly all actives have a fitted effect of over 55% in size
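APE1 at 0.75 nM preincubated 15 min at room temperature with compound. Reaction then started with 50 nM double-stranded THF-abasic substrate labelled with TAMRA/BHQ-2, and 525/598 nm fluorescence read kinetically. Activity taken as third-minus-first read difference, normalized to DMSO and NSC13755 controls.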
RECQ1 inh-1 – blocks DNA unwinding by human RECQ1; P46063; RECQ1 DNA unwinding, red fluorescence kinetic read; Potency, µM (titrated, usually from 57.3 µM), hits mostly inhibitors; 240,000 compounds, 0.54% hits; AID 2549; further: nearly all actives have a fitted effect of over 30% in size
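RECQ1T1 50 nM; forked duplex (20 bp + 30-nt ss tails) 200 nM, ATP 2 mM final; pH 8.0, 2 mM MgCl2, 2.5 ug/ml poly(dI-dC); 15 min compound preincubation; discontinuous kinetic read over 2 h at RT.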
FEN1 inh-1 – inhibitors of human flap endonuclease 1; P39748; Recombinant FEN1 flap cleavage, fluorescence, 15 min; Potency, µM (series often up to 114 µM), actives largely listed as inhibitors; 390,000 compounds, 0.35% hits; further: nearly all actives have a fitted effect of over 65% in size
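Recombinant FEN1 (10 nM) was preincubated with pin-transferred compounds for 15 min at room temperature, then flap DNA substrate (50 nM final) was added. Plates were read at 0 and 15 min, and normalized concentration–response data were fitted to a four-parameter Hill equation.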
GLS inh – inhibitors of human glutaminase (GLS); AID 624170; GLS enzymatic activity, qHTS titration; Potency, µM (series often up to 45.5 µM), hits mostly inhibitors; O94925; 410,000 compounds, 0.21% hits
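Human kidney-isoform GLS in 45 mM KH2PO4 pH 8.2, 0.02% Tween-20, with compound, started with 1mM L-Glutamine (added stock). Glutamate oxidase/HRP/Amplex red coupled fluorescence read at start and after 30 min at RT.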
BLM inh-1 – blocks DNA unwinding by human BLM helicase. recombinant BLM DNA unwinding, fluorescence dequenching. Potency, µM (doses to about 56.1 µM), hits mostly inhibitors. 350,000 compounds, 0.2% hits; further: nearly all actives have a fitted effect of over 35% in size
PGK inhibitor – blocks T. brucei phosphoglycerate kinase; P07378; PGK/GAPDH coupled, Kinase-Glo luminescence, 60 min; Potency, µM (highest dose often 57.5 µM), actives largely listed as inhibitors; 380,000 compounds, 0.043% hits; AID 602233; further: nearly all actives have a fitted effect of over 60% in size
Target sequence (P07378 whole entry, looked up): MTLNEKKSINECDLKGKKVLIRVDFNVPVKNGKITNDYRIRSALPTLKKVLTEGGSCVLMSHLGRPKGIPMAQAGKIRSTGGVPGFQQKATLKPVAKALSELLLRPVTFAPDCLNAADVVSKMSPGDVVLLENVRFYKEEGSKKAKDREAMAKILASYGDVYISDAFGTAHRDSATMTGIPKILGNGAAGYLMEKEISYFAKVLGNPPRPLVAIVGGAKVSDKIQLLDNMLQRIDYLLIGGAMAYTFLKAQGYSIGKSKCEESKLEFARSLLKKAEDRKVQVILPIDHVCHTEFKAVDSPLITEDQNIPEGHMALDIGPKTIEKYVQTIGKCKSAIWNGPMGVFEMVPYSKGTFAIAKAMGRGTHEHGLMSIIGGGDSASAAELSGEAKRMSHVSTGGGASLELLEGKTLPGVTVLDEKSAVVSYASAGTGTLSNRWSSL
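Luminescent ATP detection (Kinase-Glo Plus) follows a 60-minute room-temperature incubation, with wells lacking PGK as controls. Buffer: 100 mM TEA (pH 7.6), 5 mM MgCl2, 0.01% Tween-20. Coupling enzyme GAPDH (100 nM final) supplies unstable 1,3-BPG in-well.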
DNA dye displace – DNA dye displacement counter-screen activity; shares compounds with APE1 inh-1; DNA fluorescent dye displacement counterscreen, fluorescence; Potency, µM (doses to about 28.5 µM), hits mostly inhibitors; 480 compounds, 7% hits;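 further: loss of thiazole orange fluorescence as the dye is displaced from duplex DNA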
Endo IV inh – counter-screen for APE1 inhibitors: inhibitors of E. coli endonuclease IV. Potency, µM (doses to about 27.1 µM), usual class: inhibitors. shares compounds with APE1 inh-1. 560 compounds, 4% hits. AID 2565. E. coli Endo IV, fluorogenic AP-site DNA cleavage
APE1 inh-2 – APE1 (human) endonuclease inhibition, confirmation; Potency, µM (top dose mostly 57.1 µM), hits mostly inhibitors; AID 2572; shares compounds with APE1 inh-1; purified APE1, fluorogenic abasic-site DNA cleavage; 750 compounds, 44% hits; further: nearly all actives have a fitted effect of over 30% in size
APE1 FP inh – displaces DNA from human APE1 in FP assay. shares compounds with APE1 inh-1. APE1 binding to TAMRA-labelled double-stranded DNA, fluorescence polarization displacement. Potency, µM (doses to about 28.5 µM), usual class: inhibitors. 480 compounds, 7% hits. AID 2573
BLM inh-2 – BLM (human) helicase inhibition, confirmation; BLM DNA unwinding, fluorescence quenching, biochemical; Potency, µM, most hits filed as inhibitors; shares compounds with BLM inh-1; 220 compounds, 40% hits;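 further: strand separation dequenches TAMRA so unwinding raises red fluorescence; series mostly up to about 69 µM; nearly all actives have a fitted effect of over 45% in size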
RECQ1 inh-2 – confirmation of human RECQ1 helicase inhibitors; Potency, µM (top dose mostly 119 µM), usual class: inhibitors; AID 504841; shares compounds with RECQ1 inh-1; recombinant RECQ1 DNA unwinding, red fluorescence; 1,100 compounds, 15% hits; further: nearly all actives have a fitted effect of over 50% in size
FEN1 inh-2 – FEN1 inhibition, cherry-pick retest. shares compounds with FEN1 inh-1. FEN1 flap cleavage, TAMRA/BHQ2 fluorogenic DNA substrate. Potency, µM, usual class: inhibitors. 880 compounds, 79% hits. AID 720498; further: nearly all actives have a fitted effect of over 60% in size
Numbers stand for hits; . = inactive; ? = inconclusive; / = not tested or not shown. The call rests on the fitted dose curve; in most records, active means well fitted curve in the direction sought with a large enough effect; inconclusive means small, poorly fitted or top-dose-only effect, or another doubt; inactive means no such curve, though single readings can be large; an effect the other way counts as inactive or inconclusive.

SMILES	APE1 inh-1	RECQ1 inh-1	FEN1 inh-1	GLS inh	BLM inh-1	PGK inhibitor	DNA dye displace	Endo IV inh	APE1 inh-2	APE1 FP inh	FEN1 inh-2	others
COc1ccccc1Oc1nc2c(c(=O)n(Cc3ccccc3F)c(=O)n2C)n1C	?	?	.	?	?	.	/	/	/	/	/	RECQ1 inh-2=.
NC(=O)CC1Nc2cccc3cccc(c23)NC1=O (stereo unspecified)	.	.	.	.	2.8µM	.	/	/	/	/	/	BLM inh-2=.
Cc1cc(/C=C2\C(=N)N3N=C(c4ccco4)SC3=NC2=O)c(C)n1Cc1ccccc1	.	?	?	.	.	.	/	/	/	/	?	RECQ1 inh-2=?
O=c1cc2c(=O)oc3cc(O)c(O)oc3c2c(O)c1O	0.35µM	4.5µM	7.1µM	?	.	?	?	.	0.13µM	.	8.5
COc1ccc2noc3c2c1C(=O)c1ccccc1-3	/	/	?	.	/	.	/	/	/	/	?
N#C/C(=C\c1cc(O)c(O)c(O)c1)C(N)=O	3.5µM	.	?	.	?	/	.	.	?	.	13
Clc1ccc2c(Cl)cc[n+](CCC3CCCCC3)c2c1	/	/	.	/	/	/	/	/	/	/	/
O=c1c(O)cccc2cc(O)c(O)c(O)c12	0.71µM	2.5µM	?	1.6µM	13µM	0.79µM	/	.	0.45µM	/	24
CC(=O)Nc1sc2c(c1-c1nc3ccccc3s1)CCN(C(C)C)C2	13µM	?	?	.	.	.	.	13µM	3.5µM	2.5µM	12	BLM inh-2=.;RECQ1 inh-2=45µM
Cc1cccc(N=C2NC(=O)/C(=C/c3cccn3C)S2)c1C	.	.	.	.	.	.	/	/	/	/	/
Cc1ccc(N2CC(C(=O)NCc3ccc(C)n3C)CC2=O)cc1 (stereo unspecified)	.	?	.	.	.	.	/	/	/	/	/	RECQ1 inh-2=.
CCN(c1ccccc1)S(=O)(=O)c1cc(C(=O)O)ccc1C	16µM	28µM	.	.	.	.	/	/	32µM	/	?	RECQ1 inh-2=?
COCCCNc1c2c3c(cccc3[nH]c1=O)C(=O)c1ccccc1-2	?	25µM	79µM	.	.	.	/	13µM	?	4µM	60	RECQ1 inh-2=56µM
COc1ccc(NC(=O)c2cc3c(-c4ccc(OC)c(OC)c4)nn(C)c3s2)cc1OC	?	.	11µM	.	?	.	.	11µM	13µM	.	11
O=c1[nH]cnc2n[nH]nc12	/	/	.	/	/	/	/	/	/	/	/
O=C1C=C(O)C(n2cncn2)C(c2ccc3c(c2)OCO3)C1 (stereo unspecified)	.	?	.	.	.	.	/	/	/	/	/	RECQ1 inh-2=.
Nc1nonc1-c1nc2ccccc2n1CC(=O)N/N=C/c1ccc(-c2cccc(C(=O)O)c2)o1	?	.	45µM	.	?	?	.	.	13µM	.	38
Cc1c(Cl)cccc1N=Cc1ccc([N+](=O)[O-])s1	?	?	14µM	.	.	.	?	.	.	.	13	RECQ1 inh-2=?
CO/N=C(/C(=O)N[C@@H]1C(=O)N2C(C(=O)[O-])=C(C[n+]3ccn4ncccc43)CS[C@H]12)c1nsc(N)n1	/	/	/	.	/	/	/	/	/	/	/
C=CCc1cccc2cc(C(=O)Nc3ccc(S(=O)(=O)Nc4nnc(CC)s4)cc3)c(=O)oc12	?	.	40µM	.	?	?	/	/	40µM	/	85
